Assay results reported in PubChem BioAssay AID1159580 (chemical genetic matrix, 2015).
Hit rate of the full screen: of about 5,500 compounds, about 2,000 (36%) were called active. Not shown: some 18% with an inconclusive outcome. Rule as the data show it: active = normalized growth mostly below about 0.91 (no sharp cut-off); inconclusive = no clear call, values can overlap the other calls; inactive = mostly above about 0.92. The list shows a part of the results.

Assay: chemical genetic growth profiling, strain panel (AID 1159580);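 also: tested at 20 µM; growth read once vehicle control cultures reached saturation at 30 °C; 1 = growth at the plate median or of vehicle wells; lower values mean less growth of the strain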
Conditions: growth OD

Measured: normalized growth

C[C@@H]1O[C@@H](O[C@H]2CC[C@]3(C=O)C4CC[C@]5(C)[C@@H](C6=CC(=O)OC6)CC[C@]5(O)C4CC[C@]3(O)C2)[C@H](O)[C@H](O)[C@H]1O (stereo not given in full)
inactive: S. cerevisiae deletion strains, locus YJR066W, strain TOR1, stronger effect = lower value 0.953 | S. cerevisiae deletion strains, locus YJR075W, strain HOC1, stronger effect = lower value 0.989 | S. cerevisiae deletion strains, locus YKL009W, strain mrt4, stronger effect = lower value 1.05 | S. cerevisiae deletion strains, locus YKL068W, stronger effect = lower value 0.991 | S. cerevisiae deletion strains, locus YKL085W, strain MDH1 (second series), stronger effect = lower value 0.999 | S. cerevisiae deletion strains, locus YKL085W, strain MDH1, stronger effect = lower value 0.999 | S. cerevisiae deletion strains, locus YKL160W, strain elf1, stronger effect = lower value 1.01 | S. cerevisiae deletion strains, locus YKL190W, strain CNB1, stronger effect = lower value 0.988 | S. cerevisiae deletion strains, locus YKR001C, strain vps1, stronger effect = lower value 0.995 | S. cerevisiae deletion strains, locus YKR026C, strain gcn3, stronger effect = lower value 0.997 | S. cerevisiae deletion strains, locus YKR091W, strain srl3, stronger effect = lower value 0.997 | S. cerevisiae deletion strains, locus YLL001W, strain dnm1, stronger effect = lower value 1.01 | S. cerevisiae deletion strains, locus YLL026W, stronger effect = lower value 0.995 | S. cerevisiae deletion strains, locus YLL041C, strain sdh2, stronger effect = lower value 1 | S. cerevisiae deletion strains, locus YLR027C, strain aat2, stronger effect = lower value 0.999 | S. cerevisiae deletion strains, locus YLR039C, strain RIC1, stronger effect = lower value 0.977 | S. cerevisiae deletion strains, locus YLR058C, strain SHM2, stronger effect = lower value 0.981 | S. cerevisiae deletion strains, locus YLR102C, strain apc9, stronger effect = lower value 0.997 | S. cerevisiae deletion strains, locus YLR113W, strain HOG1, stronger effect = lower value 0.952 | S. cerevisiae deletion strains, locus YLR221C, strain rsa3, stronger effect = lower value 1.01 | S. cerevisiae deletion strains, locus YLR258W, strain gsy2, stronger effect = lower value 0.991 | S. cerevisiae deletion strains, locus YLR262C, strain YPT6 (second series), stronger effect = lower value 1.01 | S. cerevisiae deletion strains, locus YLR262C, strain YPT6, stronger effect = lower value 0.914 | S. cerevisiae deletion strains, locus YLR268W, strain sec22, stronger effect = lower value 1.01 | S. cerevisiae deletion strains, locus YLR320W, strain mms22, stronger effect = lower value 0.989 | S. cerevisiae deletion strains, locus YLR330W, strain CHS5, stronger effect = lower value 1 | S. cerevisiae deletion strains, locus YLR342W, strain FKS1 (second series), stronger effect = lower value 1.06 | S. cerevisiae deletion strains, locus YLR342W, strain FKS1, stronger effect = lower value 0.999 | S. cerevisiae deletion strains, locus YLR357W, strain rsc2, stronger effect = lower value 0.959 | S. cerevisiae deletion strains, locus YLR370C, strain arc18, stronger effect = lower value 1.01 | S. cerevisiae deletion strains, locus YLR371W, strain rom2, stronger effect = lower value 0.978 | S. cerevisiae deletion strains, locus YLR384C, strain iki3, stronger effect = lower value 0.987 | S. cerevisiae deletion strains, locus YLR418C, strain cdc73, stronger effect = lower value 0.964 | S. cerevisiae deletion strains, locus YML016C, strain PPZ1, stronger effect = lower value 0.995 | S. cerevisiae deletion strains, locus YML032C, strain rad52, stronger effect = lower value 0.991 | S. cerevisiae deletion strains, locus YML120C, strain ndi1, stronger effect = lower value 0.994 | S. cerevisiae deletion strains, locus YML124C, strain tub3, stronger effect = lower value 0.983 | S. cerevisiae deletion strains, locus YMR058W, strain fet3, stronger effect = lower value 1 | S. cerevisiae deletion strains, locus YMR078C, strain ctf18, stronger effect = lower value 0.976 | S. cerevisiae deletion strains, locus YMR125W, strain sto1, stronger effect = lower value 0.969 | S. cerevisiae deletion strains, locus YMR129W, stronger effect = lower value 0.998 | S. cerevisiae deletion strains, locus YMR205C, strain PFK2, stronger effect = lower value 0.954 | S. cerevisiae deletion strains, locus YMR223W, strain ubp8, stronger effect = lower value 0.962 | S. cerevisiae deletion strains, locus YMR231W, strain pep5, stronger effect = lower value 0.998 | S. cerevisiae deletion strains, locus YMR307W, strain GAS1, stronger effect = lower value 0.977 | S. cerevisiae deletion strains, locus YNL067W, strain RPL9B, stronger effect = lower value 0.975 | S. cerevisiae deletion strains, locus YNL071W, strain lat1, stronger effect = lower value 1 | S. cerevisiae deletion strains, locus YNL183C, strain NPR1, stronger effect = lower value 0.965 | S. cerevisiae deletion strains, locus YNL209W, strain ssb2, stronger effect = lower value 1 | S. cerevisiae deletion strains, locus YNL233W, strain BNI4, stronger effect = lower value 0.999 | S. cerevisiae deletion strains, locus YNL248C, strain rpa49, stronger effect = lower value 1.01 | S. cerevisiae deletion strains, locus YNL250W, strain rad50, stronger effect = lower value 0.993 | S. cerevisiae deletion strains, locus YNL271C, strain bni1, stronger effect = lower value 0.985 | S. cerevisiae deletion strains, locus YNL298W, strain CLA4, stronger effect = lower value 1 | S. cerevisiae deletion strains, locus YNL307C, strain MCK1, stronger effect = lower value 0.992 | S. cerevisiae deletion strains, locus YNL322C, strain KRE1 (second series), stronger effect = lower value 1.01 | S. cerevisiae deletion strains, locus YNL322C, strain KRE1, stronger effect = lower value 0.994 | S. cerevisiae deletion strains, locus YNR049C, strain mso1, stronger effect = lower value 1.01 | S. cerevisiae deletion strains, locus YNR052C, strain pop2, stronger effect = lower value 0.998 | S. cerevisiae deletion strains, locus YOL006C, strain TOP1, stronger effect = lower value 1.12 | S. cerevisiae deletion strains, locus YOL012C, strain htz1 0.98 | S. cerevisiae deletion strains, locus YOL147C, strain pex11, stronger effect = lower value 0.998 | S. cerevisiae deletion strains, locus YOR001W, strain rrp6, stronger effect = lower value 1 | S. cerevisiae deletion strains, locus YOR061W, strain CKA2, stronger effect = lower value 0.973 | S. cerevisiae deletion strains, locus YOR069W, strain VPS5, stronger effect = lower value 1 | S. cerevisiae deletion strains, locus YOR070C, strain gyp1, stronger effect = lower value 0.999 | S. cerevisiae deletion strains, locus YOR080W, strain dia2, stronger effect = lower value 0.988 | S. cerevisiae deletion strains, locus YOR083W, strain WHI5, stronger effect = lower value 1.01 | S. cerevisiae deletion strains, locus YOR106W, strain vam3, stronger effect = lower value 0.998 | S. cerevisiae deletion strains, locus YOR136W, strain idh2, stronger effect = lower value 1 | S. cerevisiae deletion strains, locus YOR144C, strain elg1, stronger effect = lower value 0.993 | S. cerevisiae deletion strains, locus YOR184W, strain ser1, stronger effect = lower value 0.975 | S. cerevisiae deletion strains, locus YOR231W, strain MKK1, stronger effect = lower value 0.996 | S. cerevisiae deletion strains, locus YOR265W, strain rbl2, stronger effect = lower value 0.999 | S. cerevisiae deletion strains, locus YOR270C, strain vph1, stronger effect = lower value 1.02 | S. cerevisiae deletion strains, locus YOR290C, strain snf2, stronger effect = lower value 0.994 | S. cerevisiae deletion strains, locus YOR316C, strain cot1, stronger effect = lower value 0.991 | S. cerevisiae deletion strains, locus YPL051W, strain arl3, stronger effect = lower value 1.01 | S. cerevisiae deletion strains, locus YPL055C, strain LGE1, stronger effect = lower value 1 | S. cerevisiae deletion strains, locus YPL078C, strain atp4, stronger effect = lower value 1.02 | S. cerevisiae deletion strains, locus YPL106C, strain sse1, stronger effect = lower value 0.977 | S. cerevisiae deletion strains, locus YPL240C, strain hsp82, stronger effect = lower value 1.01 | S. cerevisiae deletion strains, locus YPL241C, strain CIN2, stronger effect = lower value 0.995 | S. cerevisiae deletion strains, locus YPL256C, strain CLN2, stronger effect = lower value 0.987 | S. cerevisiae deletion strains, locus YPR119W, strain clb2, stronger effect = lower value 1 | S. cerevisiae deletion strains, locus YPR141C, strain kar3, stronger effect = lower value 0.98 | S. cerevisiae deletion strains, locus YPR163C, strain tif3, stronger effect = lower value 0.983 | S. cerevisiae deletion strains, locus YPR167C, strain met16, stronger effect = lower value 1 | S. cerevisiae deletion strains, strain wtn01, stronger effect = lower value 1.03 | S. cerevisiae strains, strain wild type, stronger effect = lower value 0.989
